About 380 (27%) of roughly 1,400 compounds were called active. This is one part of the list. A number with no mark means an inactive call.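 How the source made its calls: active means mean inhibition above 50% across duplicate retests at 10 µM; inactive means the rest.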
assay: yeast NALP1 reporter signal suppression – S. cerevisiae, luminescence, single concentration, NALP1 inhibitor project, confirmation (AID 488841);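 further: plate controls were DMSO in galactose medium for no effect and cells in plain SD medium for full effect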; conditions: S. cerevisiae NALP1/ASC/Caspase-1 reporter, beta-gal luminescence; at 10 µM; active compounds read high

Structure (SMILES) | inhibition
CSc1ccc(/C=C/C(=O)c2ccc(O)cc2)cc1 | 61.5% (active)
COc1ccc(/C=C(/C(=O)c2cccs2)N2C=CC=CC2=C(C#N)C#N)cc1 | 38.4%
CCC(C(=O)OC)n1cnc2scc(-c3ccc(C)c(C)c3)c2c1=O (stereo unspecified) | 98.8% (active)
CCc1ccc(C(=O)NCc2ccc(Cl)cc2Cl)cc1 | 57.4% (active)
COc1ccc(OCCCC(=O)NCCc2ccccc2)cc1 | 60.8% (active)
C#CCCCCCCC#CCN(C)C | 28.6%
CN(C)c1ccc(NC(=O)COC(=O)c2cc(Cl)ccc2[N+](=O)[O-])cc1 | 62.9% (active)
O=c1c(O)c(-c2cccs2)oc2ccccc12 | 78% (active)
COc1ccc(-c2nc3cnccn3c2Nc2ccc(C)cc2)cc1 | 38.7%
CC[n+]1c(/C=C/c2ccc(N(C)C)cc2)ccc2ccccc21 | 85.5% (active)
CC(C)(CN1CCN(Cc2ccccc2)CC1)NS(=O)(=O)c1ccc(Cl)cc1 | 42.2%
Cc1cc(C(C)(C)C)cc(C)c1S(=O)(=O)N1CC(=O)Nc2ccccc21 | 38.6%
Cc1noc2ncc(C(=O)c3cc(F)ccc3O)cc12 | 17.8%
CCCSc1nnc(C(C)C)n1N | 21.8%
CSc1ccccc1NC(=O)Nc1ccccc1Cl | 30%
CCOC(=O)/C=C/C(=O)Nc1cccc([N+](=O)[O-])c1 | 66.3% (active)
OC(CNCCC1C=Nc2ccccc21)Cn1c2ccc(Cl)cc2c2cc(Cl)ccc21 (stereo unspecified) | 40.7%
O=[N+]([O-])c1ccc(O)c2ncccc12 | 93.5% (active)
COC(=O)c1c(S(=O)(=O)NCc2ccccc2)sc(C(=O)O)c1C | 22%
Cc1ccc(Cl)cc1N1CCN(S(C)(=O)=O)CC1 | 39.6%
O=C(Nc1ccccc1)N1CCc2ccccc2C1 | 62% (active)
O=C(/C=N/O)Nc1cccnc1 | 19.7%

Structure (SMILES) | inhibition
CN1/C(=C\C(=O)c2cccs2)C(C)(C)c2ccccc21 | 35.5%
COc1ccc(OCCCC(=O)NCC(C)C)cc1 | 32.4%
CN1c2ccccc2Sc2cc(N)ccc21 | 94% (active)
COc1ccc(C)cc1NC(=O)c1ccc(CN2CCN(c3ccccc3)CC2)cc1 | 47.2%
CS(=O)(=O)N(Cc1ccccc1)c1ccc(C(=O)Nc2cccnc2)cc1 | 19.7%
COc1ccc(NC(=S)N(C(C)C)C2CCN(C(C)C)CC2)cc1Cl | 21.6%
Cc1cc(N2CCOCC2)n2ncc(-c3ccccc3)c2n1 | 46.7%
COCCCN(CCCN)Cc1ccco1 | 73.2% (active)
CCCCN(CC)S(=O)(=O)c1ccccc1 | -8.3%
CCOC(=O)C1CCCN(Cc2ccc(OCC)cc2)C1 (stereo unspecified) | 41.2%
COc1ccc(Cc2nnc(SC)[nH]c2=O)cc1 | 22.6%
CC1CCN(c2nc(CN3CCCCC3)nc3scc(-c4ccccc4)c23)CC1 | 65.5% (active)
Nc1nc2ccc(Oc3ccccc3)cc2s1 | 88.2% (active)
COC(=O)c1cc(OC)c(OC)cc1NC(=S)N1CCN(c2ccccc2)CC1 | 30%
O=C1C=CCC(/C=C/c2ccccc2)O1 (stereo unspecified) | 69.2% (active)
COc1ccc(OC)c(/C=c2\sc3nc(-c4cccs4)nn3c2=O)c1 | 28.1%
Cc1ccc(-c2cc(NC(=O)CSc3n[nH]c(N)n3)n(-c3ccccc3)n2)cc1 | 24.2%
Cc1cc(C)c(S(=O)(=O)N(CC(=O)O)CC(=O)O)c(C)c1 | 25.9%
COc1ccc(NC(=S)SC)cc1OC | 52.4% (active)
CCCCCCCCCCOC(=O)Cn1c(COc2ccc(Cl)cc2)[n+](C)c2ccccc21 | 34%
O=C(NC(=S)NCCCN1CCOCC1)c1ccc([N+](=O)[O-])cc1 | 40%
COc1ccc(Cc2ccc(OC)c(N)c2)cc1N | 36.5%

Structure (SMILES) | inhibition
O=S(=O)(Nc1cccnc1)c1cccs1 | 26.2%
CN(Cc1ccccc1)C(=O)c1ccc([N+](=O)[O-])o1 | 40.2%
Cc1ccc2cc3cc(C(=O)NCCCN4CCc5ccccc5C4)oc3nc2c1 | 30.9%
Cc1ccc(C(=O)/C=C/c2cn(CC(O)CN3CCOCC3)c3ccccc23)cc1 (stereo unspecified) | 39.7%
Cn1ncc(S(=O)(=O)Cc2ccccc2)c(Cl)c1=O | 21.1%
COc1cc(-c2nc(C(F)(F)F)c(OC)o2)cc(OC)c1OC | 28.9%
CCCCCCNc1nc(NCc2ccco2)nc(OCC)n1 | 52.5% (active)
CCOC(=O)c1cc(-c2ccccc2)n(CCC(=O)N2CCN(c3ccccn3)CC2)c1C | 39.2%
CCN(CC)c1ccc(N=Cc2ccc([N+](=O)[O-])o2)cc1 | 64.2% (active)
CC1=C/C(=N\OS(=O)(=O)c2ccccc2)C(C(C)C)=CC1=O | 88.5% (active)
CCCCNC(=O)C(=O)N/N=C/c1cccc(Br)c1 | 45.6%
Brc1ccc2c(c1)OCCOCCOc1cc(Br)ccc1OCCOCCOCCO2 | 59.6% (active)
O=C(N1CCN(c2ccccn2)CC1)C(Cl)(Cl)Cl | 60.1% (active)
CCCCOc1ccc(CSC2=NCCN2)cc1[N+](=O)[O-] | 43.9%
Cc1ccc(S(=O)(=O)c2nc(C)oc2NCc2ccccc2)cc1 | 35%
COc1cc(N2C(=O)CSC2=S)cc(OC)c1OC | 78.7% (active)
CCCOc1ccc(C(=O)NC(C)C(=O)O)cc1 (stereo unspecified) | 29.1%
CCOC(=O)COc1ccccc1/C=C\[N+](=O)[O-] | 101% (active)
CCc1cccc(CC)c1NC(=S)NCCc1c(C)[nH]c2ccccc12 | 37.9%
Cc1cs/c(=N\N=C\c2ccccc2)n1Cc1ccco1 | 32.1%
Cc1ccc(N2C(=N)/C(=C3/Nc4ccccc4S3)C(c3ccccc3)C2=O)cc1 (stereo unspecified) | 35.2%
Cc1cccc(N/C=C/C(=C(C#N)C#N)N(C)C)c1 | 30.9%
